Assay outcomes deposited in PubChem by Buhrlage Lab, Dana-Farber Cancer Institute and Novartis Institutes for BioMedical Research (Cambridge, Mass).
Compounds with a hit are over-represented: about 5% of the library has one in this group of screens.
UCHL1 inh: blocks human UCHL1 ubiquitin-rhodamine cleavage; P09936; purified UCHL1, Ub-rhodamine cleavage fluorescence; inhibition, % at 20 µM; 0.2% of 47,000 active; AID 1645859
USP10 inh: inhibitors of human USP10 deubiquitinase; 1.1% of 47,000 active; purified USP10, Ub-rhodamine fluorescence, 60 min; inhibition, % at 20 µM; Q14694
Target sequence (Q14694 whole entry, looked up): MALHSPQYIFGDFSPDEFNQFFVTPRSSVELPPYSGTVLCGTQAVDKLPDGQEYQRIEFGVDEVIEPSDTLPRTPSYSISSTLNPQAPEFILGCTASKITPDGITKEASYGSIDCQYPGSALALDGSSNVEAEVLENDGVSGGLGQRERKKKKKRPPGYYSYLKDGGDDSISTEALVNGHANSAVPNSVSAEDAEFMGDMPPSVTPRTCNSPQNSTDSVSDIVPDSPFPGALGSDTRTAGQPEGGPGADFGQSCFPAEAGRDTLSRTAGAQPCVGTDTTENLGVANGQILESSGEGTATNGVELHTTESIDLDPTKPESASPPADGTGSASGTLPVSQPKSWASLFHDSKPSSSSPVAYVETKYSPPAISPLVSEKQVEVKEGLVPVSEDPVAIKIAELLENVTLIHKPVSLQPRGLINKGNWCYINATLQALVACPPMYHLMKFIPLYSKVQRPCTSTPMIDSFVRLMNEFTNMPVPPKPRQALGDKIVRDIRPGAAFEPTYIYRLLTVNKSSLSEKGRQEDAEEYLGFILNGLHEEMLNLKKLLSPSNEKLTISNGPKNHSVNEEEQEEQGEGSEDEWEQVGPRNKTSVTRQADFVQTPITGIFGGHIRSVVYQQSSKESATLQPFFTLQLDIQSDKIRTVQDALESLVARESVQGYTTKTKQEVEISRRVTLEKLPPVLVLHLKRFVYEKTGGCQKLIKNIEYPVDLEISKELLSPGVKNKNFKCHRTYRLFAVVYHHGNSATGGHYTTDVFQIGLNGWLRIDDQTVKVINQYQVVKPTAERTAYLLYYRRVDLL
USP8 inh: blocks human USP8 ubiquitin-rhodamine cleavage; P40818; purified USP8, Ub-rhodamine cleavage fluorescence, 30 min; inhibition, % at 20 µM; 4.2% of 47,000 active
USP7 block: human USP7 deubiquitinase inhibition. Q93009. purified USP7, Ub-rhodamine cleavage fluorescence. inhibition, % at 20 µM. 0.3% of 47,000 active
Starred values were filed as active, the others as inactive; . = no result given. Cut-off read from the data, not from the text of the source: active = inhibition above about 30%; inactive = the rest.

SMILES	UCHL1 inh	USP10 inh	USP8 inh	USP7 block
CC1(C)CCCC2=C1CC(C)(C)C(N(C(=O)/C=C/C(=O)O)c1ccccc1)C2 (centres undefined)	0	34*	59*	1
Cc1[nH]c(C)c(S(=O)(=O)N2CCCC2)c1-c1nc(C2CC2)no1	1	2	1	.
COc1ccc(OC)c(-c2cn3ccn(-c4ccc(F)c(Cl)c4)c(=O)c3n2)c1	22	31*	94*	-57
O=C(Cn1c(=O)[nH]c2c(-c3ccccc3F)c[nH]c2c1=O)NC1CCCCC1	-2	17	34*	13
Cc1cc(C)cc(NC(=O)Cc2nnc3c(-c4nc(C5CC5)no4)cccn23)c1	-1	0	2	0
O=c1ccc(-c2noc(-c3cccc4[nH]ccc34)n2)c[nH]1	-13	-8	-27	-21
Brc1ccc(Nc2nc(-c3ccccn3)nc3ccccc23)cc1	4	20	93*	16
CC(C)c1ccc(NC(=O)c2cc3ncc(Br)cn3n2)cc1	14	26	61*	-128
COc1ccc(NS(=O)(=O)c2cc(NC(=O)CC(=O)c3ccc([N+](=O)[O-])cc3)ccc2Cl)cc1	-1	58*	58*	7
Cc1c(-c2nc(-c3ccccc3Cl)no2)nnn1-c1cccc(F)c1	3	38*	28	8
Oc1cc(OCCN2CCOCC2)ccc1-c1[nH]ncc1-c1ccc(Br)cc1	0	2	76*	-2
Oc1ccc2ccccc2c1CN1CCN(c2ncccn2)CC1	2	0	0	4
Cc1ccc(NC(=O)CN2CCC(Cc3ccccc3)CC2)cc1Cl	0	6	-33	6
Cc1noc(-c2ccnc(-n3ncc(C(=O)N4CCCC4)c3C)c2)n1	0	0	5	2
COc1ccccc1CNC(=O)CCCn1c(=O)c2ccccc2n(CC(=O)N2CCN(c3ccccc3)CC2)c1=O	1	7	1	1
O=C1CC(C(=O)Nc2ccccc2F)n2nc(-c3ccccc3)cc2N1 (centres undefined)	2	16	39*	6
CCOc1ccc(-c2nc(SCC(=O)Nc3cccc(C)c3)n3[nH]c(=O)cc3n2)cc1	14	53*	42*	-141
O=C(CNC(=O)c1ccc2nc(-n3cccc3)sc2c1)NCc1ccco1	2	-5	76*	7
COc1cccc(CNC(=O)CCCc2nnc3c(=O)n(-c4cccc(F)c4)ccn23)c1	0	-3	2	2
O=C1CCCC[C@@H]2[C@H](C[C@@H](Cc3ccc(F)cc3)N2C(=O)c2cnccn2)N1	-1	0	2	0
O=C(Nc1nc(-c2ccccc2)ns1)c1ccc2ncsc2c1	2	36*	17	13
Cn1ccnc1C(=O)N1C[C@@H]2CCN(c3cccnc3)C[C@@H]2C1	-5	-7	-28	-6
COc1ccc(/C=C/C(=O)Nc2nc3n(n2)C(c2ccccc2)CC(=O)N3)cc1 (centres undefined)	7	21	73*	13
O=C(Cc1nc(-c2ccccn2)n[nH]1)Nc1ccc(F)cc1F	-2	-4	-192	-2
Cc1cc(C)c(NC(=O)Cn2c(=O)n(CCC(=O)NCc3ccc4c(c3)OCO4)c(=O)c3sccc32)c(C)c1	8	57*	27	30*
SMILES	UCHL1 inh	USP10 inh	USP8 inh	USP7 block
Cc1ccc(-c2noc(-c3nnc(SCC(=O)NC4CCCC4)n3C)n2)cc1	-1	2	12	2
COc1cn(-c2ccc(F)cc2)nc1C(=O)Nc1ccc(Cl)cc1Cl	24	11	49*	11
COC(=O)c1ccc(N2CCN(C(C)=O)CC2)c(NC(=O)COc2ccc([N+](=O)[O-])cc2)c1	5	43*	80*	12
CCCCN(CC)c1ncnc2c1sc1nc(-c3ccco3)c3c(c12)CC(C)(C)OC3	4	11	59*	18
O=C(Cn1c(=O)c2c(ncn2C2CCCC2)n(Cc2ccccc2)c1=O)NCc1ccccc1Cl	-1	0	14	-16
COc1ccc(NS(=O)(=O)c2cccc(NC(=O)CC(=O)c3ccc([N+](=O)[O-])cc3)c2)cc1	4	46*	12	15
O=C(c1cnc2ccccc2n1)N1CCC(S(=O)(=O)c2ccc(-c3ccco3)cc2)CC1	17	21	56*	21
COc1cccc(C(=O)Cn2c(=O)n(CCCC(=O)NCc3ccco3)c(=O)c3ccc(Cl)cc32)c1	-1	24	10	-6
COc1ccc(-c2csc(-c3cc4c([nH]c3=O)CC(c3ccco3)CC4=O)n2)cc1 (centres undefined)	-36	-6	-16	-34
